Assay outcomes: PubChem, National Center for Advancing Translational Sciences (NCATS)
IL-1B inflam inh: inhibitors of inflammasome signaling (IL-1 beta secretion); THP-1 LPS/ATP IL-1B secretion, AlphaLISA, 16 h; stronger effect = lower value; 4.7% of 360,000 active; activity change, % at 57.5 µM; in the data active = activity change below about -50%; inconclusive = mostly about -30% to -49%
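Secreted IL-1B measured by AlphaLISA bead assay after 16 h compound exposure of THP-1 cells; compounds (final up to 57.5 uM) added 1 h before LPS (250 ng/mL) and ATP (1.25 mM) stimulation; lower signal means less secretion.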
Gal4-VP16 FLuc: inhibits Gal4-VP16 luciferase reporter, ROR gamma counter-screen | Drosophila S2 Gal4-VP16 UAS-luciferase, luminescence, 20 h | 3.5% of 310,000 active | AID 2546 | Potency, µM (top dose mostly 53.6 µM), most hits filed as inhibitors;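 also: Gal4-VP16 expression switched on by copper sulfate through the metallothionein promoter; nearly all actives have a fitted effect of over 50% in size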
TDP1 cell CPT: growth inhibition of DT40 Tdp1-/-;hTDP1 cells with camptothecin (screen for TDP1 inhibitors) | chicken DT40 Tdp1-/-;hTDP1 cells + 20 nM CPT, ATP luminescence, 48 h | Potency, µM (highest dose often 46.2 µM), actives largely listed as inhibitors | 12% of 420,000 active | AID 686979; also: nearly all actives have a fitted effect of over 55% in size
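Chicken DT40 Tdp1-/- cells complemented with human TDP1, 400 cells/well, exposed to compounds plus 20 nM camptothecin for at least 48 h at 37 C; viability read as ATP content by CellTiter-Glo luminescence.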
RORg inh: ROR gamma (mouse) transcription inhibition | P51450 | Drosophila S2 Gal4-RORgamma UAS-luciferase reporter, 20 h | Potency, µM (series often up to 53.6 µM), hits mostly inhibitors | 5.4% of 310,000 active | AID 2551; also: nearly all actives have a fitted effect of over 60% in size
Target sequence (P51450 whole entry, looked up, the tested form may be a part): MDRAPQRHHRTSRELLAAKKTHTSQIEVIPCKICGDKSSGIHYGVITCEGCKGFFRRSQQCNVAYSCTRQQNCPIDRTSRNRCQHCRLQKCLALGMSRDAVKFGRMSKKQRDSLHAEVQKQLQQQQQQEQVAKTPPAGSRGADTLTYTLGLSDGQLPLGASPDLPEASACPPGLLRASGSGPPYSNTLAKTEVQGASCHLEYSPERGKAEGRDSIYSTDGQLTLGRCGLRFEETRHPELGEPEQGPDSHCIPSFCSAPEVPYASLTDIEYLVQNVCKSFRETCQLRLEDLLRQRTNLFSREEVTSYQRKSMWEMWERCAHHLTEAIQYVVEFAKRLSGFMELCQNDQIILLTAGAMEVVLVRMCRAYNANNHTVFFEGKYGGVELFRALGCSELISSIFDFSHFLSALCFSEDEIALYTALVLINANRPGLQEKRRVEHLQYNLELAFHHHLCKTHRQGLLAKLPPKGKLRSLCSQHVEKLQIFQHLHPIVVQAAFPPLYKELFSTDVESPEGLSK
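Using a luciferase readout, inhibitors were identified by reduced reporter activity in Drosophila cells coexpressing a copper-inducible Gal4–ROR gamma fusion and UAS-driven Photinus luciferase, incubated 20 hr after 700 uM copper sulfate.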
TDP1 cell noCPT: qHTS for Inhibitors of human tyrosyl-DNA phosphodiesterase 1 (TDP1): qHTS in cells in absence of CPT. DT40 Tdp1-/- hTDP1 cells, no CPT, ATP luminescence, 48 h. Potency, µM (series often up to 46.2 µM), most hits filed as inhibitors. 15% of 420,000 active. AID 686978, 2013; also: nearly all actives have a fitted effect of over 55% in size
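Chicken DT40 Tdp1-/- cells stably complemented with human TDP1 were seeded at 400 cells/well with DMSO in place of 20 nM camptothecin. After compound pinning, cells grew at least 48 hr at 37 °C; viability read by CellTiter-Glo luminescence.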
LDHA block: blocks human lactate dehydrogenase A. purified LDHA, NADH/diaphorase-resazurin fluorescence; stronger effect = lower value. activity change, % (values are at about 110 or 230 µM). P00338. 0.15% of 480,000 active; in the data active = activity change below about -30%; inconclusive = mostly about -25% to -30%
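Human LDH5 (2 nM) was incubated with 0.06 mM NADH and 0.2 mM pyruvate for 5 min at room temperature in Tris pH 7.4. Remaining NADH was coupled through diaphorase/resazurin, and resorufin fluorescence was read at 0 and 20 min.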
Hits are given with their value; i = inactive; ? = inconclusive; nt = no result shown; [ ] = another dose, or the depositor's remark. Only some compounds are listed: those with a hit (about 18% of all), similar ones and a draw of the others. Unless noted, calls follow the shape of the dose curve; as a rule, active = well fitted curve in the direction sought with a large enough effect; inconclusive = small, poorly fitted or top-dose-only effect, or another doubt; inactive = no such curve, though single readings can be large; an effect the other way counts as inactive or inconclusive.

SMILES	IL-1B inflam inh	Gal4-VP16 FLuc	TDP1 cell CPT	RORg inh	TDP1 cell noCPT	LDHA block
CC(C)[C@@H](C(=O)NC1CCN(Cc2ccccc2)CC1)N1C(=O)N2CCc3c([nH]c4ccccc34)[C@@]2(C)C1=O	?	i	18.4µM	i	13µM	i
CN(CC(=O)Nc1c(F)cccc1F)Cc1cccs1	i	i	i	i	i	i
CCCc1ccc(C(=O)NNC(=O)c2ccc(Cl)cc2)cc1	i	i	i	i	i	i
Cc1ccc(C(=O)N2CCCC(C(=O)c3ccc(Oc4ccccc4)cc3)C2)cn1 (stereo unspecified)	-80	?	21µM	i	16µM	i
NS(=O)(=O)c1ccc(N/N=C/C2CCCCC2)c([N+](=O)[O-])c1	nt	nt	nt	nt	nt	i
Oc1ccc(N=CCCc2ccccc2)cc1	nt	nt	nt	nt	nt	i
N#Cc1cccnc1N1CCN(C(=O)c2ccc3c(c2)S(=O)(=O)c2ccccc2C3=O)CC1	?	nt	26µM	nt	?	i
COc1ccc(CN2C(=O)c3ccccc3C2c2nnnn2-c2ccc3c(c2)OCCO3)cc1 (stereo unspecified)	i	nt	?	nt	16µM	i
CC(c1nc2ccccc2[nH]1)n1c(=O)c(-c2cccnc2)nc2ccccc21 (stereo unspecified)	-88	nt	23µM	nt	?	i
COc1cc(C)ccc1OCCSc1nc2ccc(NC(C)=O)cc2s1	nt	nt	?	nt	20.6µM	i
O=C(NCc1ccccn1)c1ccc2ccccc2n1	i	10µM	i	3.5µM	i	i
COc1cccc(NC(=O)[C@H](C)NC(=O)N2CCn3c2nc2ccccc23)c1	i	?	i	i	i	i
Cc1ccc(S(=O)(=O)n2nc(C)c(S(=O)(=O)N3CCCCCC3)c2C)cc1C	nt	nt	i	nt	i	i
CCC(CO)NC(=O)c1nc(-c2ccc3[nH]ccc3c2)no1 (stereo unspecified)	nt	nt	nt	nt	nt	i
CCCC(=O)OCCNc1cc(SCCC(=O)OC)c2nonc2c1[N+](=O)[O-]	-86	?	16µM	i	?	i
COc1ccc(C(=O)NC(=S)N2CCCCC2)cc1[N+](=O)[O-]	i	1.26µM	?	0.891µM	?	i
CC(C(=O)Nc1ccc(Cl)cc1)N1C(=O)NC2(CCCC2)C1=O (stereo unspecified)	i	i	?	i	20.6µM	i
CCCCCc1cc(=O)[nH]c(=S)[nH]1	i	i	i	i	i	i
Cc1cccc(CNC(=O)CSc2nc3ccccc3nc2C)c1	nt	nt	nt	nt	nt	i
N#CCCN(C(=O)Cn1nc(C(=O)O)c2ccccc2c1=O)c1ccc(F)cc1	nt	nt	nt	nt	nt	i
Cc1ccc(C(=O)c2sc(Nc3ccc(Cl)cc3C)nc2N)cc1	nt	nt	nt	nt	nt	i
O=C(CCc1ncc(-c2ccc(F)cc2F)o1)Nc1ccc(Cl)cc1Cl	nt	nt	nt	nt	nt	i
Nc1c(Cl)ncnc1N/N=C/c1ccc(O)cc1	i	12.6µM	i	10µM	i	i
CC(=O)/C(N=Nc1cccc(C(F)(F)F)c1)=C(\C)O	i	i	i	i	i	i
O=C(Nc1nc(-c2ccccc2)cs1)Nc1ccc(F)cc1F	i	i	9.2µM	i	9.2µM	i
SMILES	IL-1B inflam inh	Gal4-VP16 FLuc	TDP1 cell CPT	RORg inh	TDP1 cell noCPT	LDHA block
CN(Cc1ccc(Cl)cc1)C(=O)c1ccc(Cl)c(S(=O)(=O)NC2CC2)c1	nt	nt	nt	nt	nt	i
Cc1nn(-c2ccccn2)c2c1-c1nc(N)ncc1CC2	i	i	?	i	?	i
Cc1ccccc1OCCC(=O)N(CC(=O)Nc1ccccc1C(F)(F)F)Cc1ccco1	i	nt	i	nt	i	i
Cc1[nH]nc2c1C1(CCN(C(=O)OCc3ccccc3)CC1)C(C#N)=C(N)O2	?	?	i	5.01µM	i	i
O=C(Cc1cccc2ccccc12)NCc1ccccn1	nt	nt	nt	nt	nt	i
CNC(=O)NC(=O)CSc1nc(-c2ccco2)nc2ccccc12	nt	nt	nt	nt	nt	i
Cc1ccc(O)c(-c2cc(-c3cccc(F)c3)n[nH]2)c1	i	?	?	?	?	i
Cc1c(Cl)cccc1-n1nc(C)c2c(C)cc(=O)n(CC(=O)N3CCCc4ccccc43)c21	nt	nt	15µM	nt	4.6µM	i
Cc1cccc(C(=O)NCCCNC(=O)c2ccccn2)c1	i	i	i	i	i	i
Cc1cc(C)cc(NC(=O)CSc2nc3c(c(=O)n2C)SC(C)C3)c1 (stereo unspecified)	i	i	i	i	i	i
Cc1ccc(Cl)cc1N1CCN(S(=O)(=O)c2c(C)noc2C)CC1	i	i	?	i	?	i
C=CCn1c(CCNC(=O)c2ccc(Cl)c(Cl)c2)nnc1SCCOc1ccc(OC)cc1	?	?	?	?	26µM	i
COc1ccc(C(c2nnnn2Cc2cccs2)N2CCC(C(N)=O)CC2)c(OC)c1 (stereo unspecified)	i	i	i	?	i	i
COc1ccc(/C=C2\SC(=S)N(CCCC(=O)N3CCCCC3CCO)C2=O)cc1 (stereo unspecified)	i	3.55µM	?	2.24µM	?	i
COC(=O)CC1COc2ccccc2N1S(=O)(=O)c1ccc(OC)cc1 (stereo unspecified)	i	i	3.7µM	i	5.2µM	i
OCC1(Cc2cccc(Cl)c2)CCCN(Cc2ccc(F)c(F)c2)C1 (stereo unspecified)	-55.3	i	23.1µM	i	?	i
CC(C)(C)NC(=O)CN(Cc1ccccc1)S(=O)(=O)c1ccccc1	-74	i	i	i	i	i
O=C(NCc1cccc(C(F)(F)F)c1)C1CCN(C(=O)/C=C/c2ccccc2)CC1	nt	nt	nt	nt	nt	i
Cc1ccc(-c2cc3c(nn2)-c2ccccc2C3=O)cc1	i	2µM	16µM	1.1µM	23µM	i
Cc1ccc2[nH]cc(CCNC(=O)c3c(F)cccc3F)c2c1	nt	nt	nt	nt	nt	i
O=C(/C=C/c1ccc(F)cc1)Nc1ccc(S(=O)(=O)N2CCOCC2)cc1	i	i	?	i	i	i
CSCCC(c1nc2ccccc2[nH]1)n1c(=O)c(-c2ccco2)nc2ccccc21 (stereo unspecified)	?	nt	11.6µM	nt	23.1µM	i
Nc1nonc1-n1nnc(C(=O)N/N=C/c2cccc(Cl)c2Cl)c1CN1CCCC1	i	?	8.2µM	?	15µM	i
O=C(c1ccc(COc2ccc3ccccc3c2)o1)N1N=C(C(F)F)CC1(O)C(F)F (stereo unspecified)	i	?	?	?	21µM	i
NC(=O)C(Sc1ccccc1F)c1ccccc1 (stereo unspecified)	nt	nt	nt	nt	nt	i
